In the library only some 7.5% were active in any assay of this set; here they are far more common.
ELG1 genotoxic – induces genotoxicity in HEK293T cells with luciferase-tagged ELG1 | Potency, µM (titrated, usually from 46 µM), most hits filed as activators | 1.3% of 330,000 active | HEK293T ELG1-luciferase reporter, luminescence, 16 h; further: nearly all actives have a fitted effect of over 60% in size
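16 hr compound incubation (37 °C, 5% CO2) of HEK293T cells carrying luciferase-tagged ELG1; luciferase then measured by ONE-Glo luminescence after 30 min at RT.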
NPC1 promoter act – NPC1 promoter activation | Huh7 NPC1 promoter luciferase reporter, 24 h | Potency, µM (doses to about 9.22 µM), hits mostly activators | 2.4% of 320,000 active | AID 485313; further: nearly all actives have a fitted effect of over 60% in size
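Stable NPC1-promoter luciferase Huh7 line; cpd (DMSO) 24 h, 37 °C, 5% CO2; Amplite luciferase reagent 10 min RT; luminescence readout. qHTS format.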
SMN2 splice enh – increases expression of the SMN2 splice variant; HEK293 SMN2-luciferase splicing reporter, luminescence, 30-36 h; Potency, µM (titrated, usually from 46.1 µM), hits mostly activators; 2.8% of 210,000 active; AID 1458; further: nearly all actives have a fitted effect of over 55% in size
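HEK293 cells carry an SMN2 minigene-luciferase reporter in which exon 7 inclusion puts luciferase in frame. Cells were seeded at 2000 cells/well, attached for 10-12 hours, then exposed to compounds for 30-36 hours at 37C before ONE-Glo luminescence.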
FLuc counter – inhibits or activates purified firefly luciferase, miR-21 counter-screen | P08659 | purified FLuc, Km substrates, luminescence inhibition | Potency, µM (top dose mostly 57.5 µM), hits mostly inhibitors | 6.9% of 360,000 active; further: nearly all actives have a fitted effect of over 55% in size
Target sequence (P08659 whole entry, looked up): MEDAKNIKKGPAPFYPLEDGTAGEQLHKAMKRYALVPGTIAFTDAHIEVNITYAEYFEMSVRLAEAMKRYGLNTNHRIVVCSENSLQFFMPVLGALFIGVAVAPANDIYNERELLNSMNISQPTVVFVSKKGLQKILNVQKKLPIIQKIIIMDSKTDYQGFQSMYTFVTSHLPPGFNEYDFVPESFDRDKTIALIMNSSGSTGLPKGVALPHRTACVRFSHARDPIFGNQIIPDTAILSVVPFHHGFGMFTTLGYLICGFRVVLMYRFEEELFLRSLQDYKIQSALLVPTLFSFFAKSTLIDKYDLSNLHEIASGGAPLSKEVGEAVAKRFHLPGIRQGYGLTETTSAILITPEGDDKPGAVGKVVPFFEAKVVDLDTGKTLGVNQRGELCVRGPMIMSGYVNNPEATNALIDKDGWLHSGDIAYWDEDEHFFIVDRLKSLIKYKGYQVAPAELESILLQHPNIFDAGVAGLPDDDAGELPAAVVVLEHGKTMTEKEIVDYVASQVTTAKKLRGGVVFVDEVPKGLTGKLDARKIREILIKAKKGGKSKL
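Purified P. pyralis luciferase (10nM final) with 10uM D-luciferin and 10uM ATP (Km levels) in 50mM Tris acetate pH 7.5, 10mM Mg acetate, 0.01% Tween-20, 0.05% BSA; qHTS 6-point titration, ~60 µM downward; luminescence read.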
Rab9 prom act – Rab9 promoter activation; Huh7 Rab9 promoter-luciferase reporter, luminescence, 24 h; Potency, µM (series often up to 9.22 µM), actives largely listed as activators; 2.8% of 320,000 active; AID 485297; further: nearly all actives have a fitted effect of over 60% in size
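Using Huh7 cells stably transfected with Rab9 promoter–luciferase, compounds were incubated 24 h at 37 °C, 5% CO2; luciferase luminescence was read 10 min after reagent addition.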
Of the large screens only hits and unclear results are named; the others gave an inactive call; ! = not confirmed by another sample. The call rests on the fitted dose curve; in most records, active means well fitted curve in the direction sought with a large enough effect; inconclusive means small, poorly fitted or top-dose-only effect, or another doubt; inactive means no such curve, though single readings can be large; an effect the other way counts as inactive or inconclusive.

Cc1sc2c(c1C)C(=O)NC(c1ccccc1F)N2 (centres undefined)	ELG1 genotoxic inconclusive, FLuc counter 17µM, Rab9 prom act inconclusive (no result: SMN2 splice enh)
CC1=Nc2ccc(C)cc2/C1=C/c1c(N)n2c(S(=O)(=O)C(C)C)nsc2nc1=O	FLuc counter inconclusive
CCn1c(SCC(=O)Nc2ccccc2OC)nc2ccccc2c1=O	none
CCOc1ccc(CC(=O)Nc2ccc(-c3ccc4nnc(C)n4n3)cc2)cc1	ELG1 genotoxic 21µM
O=C(Nc1ccon1)c1sc2cc(F)ccc2c1Cl	ELG1 genotoxic inconclusive, NPC1 promoter act 3.2µM, SMN2 splice enh 22µM, FLuc counter inconclusive, Rab9 prom act 2.5µM
O=C(Nc1ccc2c(c1)OCO2)N1CCN(Cc2ccco2)CC1	ELG1 genotoxic inconclusive, NPC1 promoter act inconclusive, FLuc counter 0.953µM, Rab9 prom act 0.794µM (no result: SMN2 splice enh)
C(=N\N1CCOCC1)/c1cn(-c2ccccc2)nc1-c1ccccc1	FLuc counter 24µM
C=CCNc1nc(-c2ccc(OC)cc2OC)cs1	ELG1 genotoxic inconclusive, NPC1 promoter act 2.82µM, SMN2 splice enh inconclusive, FLuc counter 12µM, Rab9 prom act 3.16µM
COC(=O)c1ccc(NC(=O)C(=O)NCCc2csc(-c3ccc(C(F)(F)F)cc3)n2)cc1	none (no result: ELG1 genotoxic, NPC1 promoter act, SMN2 splice enh, Rab9 prom act)
CCn1ncc(/C=N\NC(=O)c2csc3ccccc23)c1C	ELG1 genotoxic inconclusive, FLuc counter 11µM
COc1ccc(C)c2sc(NC(=O)c3cccc(N4C(=O)CCC4=O)c3)nc12	none (no result: SMN2 splice enh)
Cn1c(COc2ccccc2)nnc1SCC(=O)NNC(=O)C1CCCCC1	none (no result: SMN2 splice enh)
CN1C=CC=C/C1=C1/N=C(c2ccccc2)OC1=O	NPC1 promoter act inconclusive, SMN2 splice enh inconclusive, FLuc counter inconclusive, Rab9 prom act 3.2µM
Cc1c(NC(=O)COC(=O)C2=COCCO2)cccc1[N+](=O)[O-]	none (no result: SMN2 splice enh)
Cc1ccc(C(=O)Nc2cccc(-c3nc4ncccc4o3)c2)cc1	FLuc counter 13µM (no result: SMN2 splice enh)
Cc1ccc(C)c(N(CC(=O)NCC2CCCO2)C(=O)CCC(=O)Nc2nccs2)c1 (centres undefined)	none (no result: SMN2 splice enh)
CCCCOC(=O)Nc1nc2ccccc2s1	ELG1 genotoxic inconclusive, NPC1 promoter act 2.8µM, SMN2 splice enh 25µM, FLuc counter 1.1µM, Rab9 prom act 4µM
Cc1ccc(-c2cn(-c3ccccc3F)c(=S)[nH]2)cc1	NPC1 promoter act inconclusive, FLuc counter inconclusive, Rab9 prom act 3.2µM (no result: SMN2 splice enh)
Cc1cc(C)cc(Oc2ccccc2/C=N\O)c1	none
Cc1ccn2c(=O)nc(SCC(=O)Nc3ccc4c(c3)OCO4)nc2c1	none (no result: SMN2 splice enh)
O=C(Nc1ccccc1C(=O)NC(Cc1c[nH]c2ccccc12)C(=O)O)c1ccco1 (centres undefined)	none
Cc1ccc(-c2csc(NC(=O)c3ccno3)n2)cc1	ELG1 genotoxic inconclusive, FLuc counter 21.3µM
CC(=O)OCC(=O)[C@@]1(O)[C@H](C)C[C@@H]2[C@H]3CCC4=CC(=O)C=C[C@]4(C)[C@]3(F)[C@@H](O)C[C@@]21C	none (no result: ELG1 genotoxic, NPC1 promoter act, FLuc counter, Rab9 prom act)
CC(C)(C)c1ccc(C(=O)NCC(=O)N/N=C/c2ccccc2OCC(=O)O)cc1	FLuc counter 16.9µM
Cc1nnc(SCC(=O)NC(=O)Nc2ccc3c(c2)OCCO3)s1	FLuc counter inconclusive
O=C(Nc1ccc(F)cc1F)Nc1sccc1-c1nc2ccccc2s1	none (no result: SMN2 splice enh)
COc1cc(C2CC(=O)Oc3cc(C)c(Cl)c(C)c32)cc(OC)c1OC (centres undefined)	none (no result: NPC1 promoter act, SMN2 splice enh, FLuc counter, Rab9 prom act)
Brc1ccc2c(c1)c1cc(Br)ccc1n2CC1CO1 (centres undefined)	none (no result: ELG1 genotoxic, NPC1 promoter act, FLuc counter, Rab9 prom act)
COc1ccccc1NC(=O)COC(=O)C1CC2C=CC1C2 (centres undefined)	FLuc counter 24µM
CC(C)Oc1ccc(C(=O)Nc2ccc(-c3nc4ccccc4s3)cc2)cc1	none (no result: ELG1 genotoxic, NPC1 promoter act, SMN2 splice enh, Rab9 prom act)
Cc1nc2ccccn2c1C(=O)N/N=C/c1cc(C)n(-c2ccc(Cl)cc2)c1C	FLuc counter 21.3µM
CC(C)(C)c1ccc(C(=O)NCCOc2ccccc2F)cc1	ELG1 genotoxic 0.73µM, FLuc counter 0.27µM, Rab9 prom act inconclusive (no result: SMN2 splice enh)
COc1ccc(CNc2ccc3c(c2)ncn3C)cc1OC	none (no result: SMN2 splice enh)
CC(C)OCCCNC1=C(Cl)C(=O)c2ccccc2C1=O	FLuc counter 13µM (no result: SMN2 splice enh)
CCOC(=O)CNC(=O)c1ccc2c(c1)OCCO2	ELG1 genotoxic inconclusive, NPC1 promoter act inconclusive, FLuc counter 19µM, Rab9 prom act inconclusive
Cc1cc(-c2nnc(SCC(=O)Nc3cccc(C)c3C)n2N)n[nH]1	none (no result: SMN2 splice enh)
COc1ccc(C(=O)O/N=C(\N)c2ccccn2)c(OC)c1	ELG1 genotoxic 1.5µM, NPC1 promoter act 0.5µM, FLuc counter 2.7µM, Rab9 prom act 0.5µM (no result: SMN2 splice enh)
Cc1nn2c(-c3ccc(F)cc3)ccnc2c1Cl	none (no result: SMN2 splice enh)
CCc1ccc(CNc2ccc3c(c2)ncn3C)cc1	ELG1 genotoxic inconclusive, NPC1 promoter act 2.24µM, SMN2 splice enh 11.2µM, FLuc counter 9.53µM, Rab9 prom act 2.82µM
COc1ccc(Cc2noc(CN(C)CC3CCN(Cc4ccccc4)CC3)n2)cc1OC	none (no result: SMN2 splice enh)
COCCCNCC1C(Oc2ccc(Cl)cc2)C(=O)N1c1ccccc1C (centres undefined)	none
Cc1ncsc1CCOC(=O)c1cccc([N+](=O)[O-])c1	FLuc counter 19µM!
COCCN(C(=O)c1ccc(COc2ccccc2)o1)c1c(N)n(CC(C)C)c(=O)[nH]c1=O	none (no result: SMN2 splice enh)
CCCc1nc2c(sc3nc4c(cc32)COC(C)(C)C4)c(=O)n1Cc1ccco1	none
O=C(CSc1nc2ccccc2[nH]1)c1ccc2c(c1)OCO2	ELG1 genotoxic 13µM, NPC1 promoter act inconclusive, FLuc counter 12µM, Rab9 prom act 1.4µM
CCc1ccc(C(=O)NNC(=O)c2cccc(N3C(=O)CCC3=O)c2)cc1	FLuc counter 11µM (no result: SMN2 splice enh)

Screening data as filed in PubChem BioAssay.
